Structures are written as SMILES. Active and inactive are the calls of the source. The calls were made as follows: active = hit-call score of the fitted dose curve at least 0.9, where 1 is the maximum; inactive = score below 0.9.

Read-out in this test: Thrombomodulin, THBD (gene 7056)
Kind of test: BSK_3C_Thrombomodulin: BioMAP Diversity Plus: 3C Assay for Thrombomodulin Biomarker Activity (AID 2283029). The following applies: primary human endothelial cells (HUVEC); actives raise or lower the signal. The procedure, abridged:
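Endothelial cells from umbilical vein are dosed with test chemical and incubated 24 h. Thrombomodulin is then quantified by ELISA, with DMSO serving as negative control and activity baseline.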
As to `Nc1nc(N)nc(-c2ccccc2)n1`, the result was inactive.
For `Cc1ccc([N+](=O)[O-])cc1N`, the result was inactive.
With `C=CC(=O)NCOCCCC`, the outcome was inactive.
With `CCCCCCCCCCCC(C)=O` the entry was “inactive”; with `CCOC(=O)C1=NOC(c2ccccc2)(c2ccccc2)C1`, “inactive”; with `CC(C)C(=O)OCCc1ccccc1`, “inactive”.
With `CC(C)[N+](C)(CCOC(=O)C1c2ccccc2Oc2ccccc21)C(C)C` the entry was “inactive”; with `Oc1ccc(/C=C/c2cc(O)cc(O)c2)cc1`, “inactive”; with `C=CCCCCCCCCC=O`, “inactive”.
With `C=C(C)C(=O)OCCCCCCCCCCCC` the entry was “inactive”; with `CC(C)c1cccc(C(C)C)c1N`, “inactive”; with `CCOC(=O)/C=C\C(=O)OCC`, “inactive”.
In the case of `CC=C(C)C(C)=O`, the outcome was inactive.

These data come from PubChem BioAssay (EPA / NIEHS).
